Experimental data as given in PubChem BioAssay (NCI).
Compounds without any hit were thinned out: in the full panel of roughly 79,000, 15% have a hit. A number with no mark means an inactive call. The source made the active and inactive calls. No stated cut-off is given here; in the data, active means growth inhibition above about 70%; inactive means the rest.

Tests used:
[1] = NCI Yeast Anticancer Drug Screen. Data for the rad50 strain (AID 155);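 further: 0% = growth of vehicle-only cultures of the same strain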; settings: S. cerevisiae rad50 strain growth inhibition, stronger effect = higher value
How it was run: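 Compounds were tested on a yeast strain with an engineered DNA damage repair alteration; the reported value is growth inhibition normalised to vehicle treatment.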

[2] = NCI Yeast Anticancer Drug Screen. Data for the mec2-1 strain (AID 157); settings: S. cerevisiae mec2-1 strain, stronger effect = higher value
How it was run: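 Using mec2-1 yeast: add compound, measure growth, express inhibition versus vehicle-treated cultures.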

[3] = NCI Yeast Anticancer Drug Screen. Data for the sgs1 mgt1 strain (AID 161);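 further: 0% = growth of cultures given vehicle only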; settings: S. cerevisiae sgs1 mgt1 strain, stronger effect = higher value
How it was run: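 Yeast cells carrying a defined DNA-repair defect were exposed to test compounds. Growth inhibition was measured relative to vehicle-treated controls.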

[4] = NCI Yeast Anticancer Drug Screen. Data for the cln2 rad14 strain (AID 165);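 further: 0% = growth equal to vehicle treated cultures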; settings: S. cerevisiae cln2 rad14 strain, stronger effect = higher value
How it was run: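 Yeast strain cln2 rad14, bearing defects in cell cycle control and DNA repair, serves as the test system; values reflect growth inhibition compared with vehicle.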

[5] = NCI Yeast Anticancer Drug Screen. Data for the bub3 strain (AID 167); settings: S. cerevisiae bub3 mutant strain, stronger effect = higher value
How it was run: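 Growth of a checkpoint-deficient yeast mutant is measured after compound exposure. Values represent inhibition relative to vehicle.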

[6] = NCI Yeast Anticancer Drug Screen. Data for the mlh1 rad18 strain (AID 175); settings: S. cerevisiae mlh1 rad18 strain growth inhibition, stronger effect = higher value
How it was run: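 Steps: expose repair-defective yeast to compound; measure growth; express inhibition against vehicle-treated controls.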

[7] = at 5.0 µM (retest, dose inferred, filed as 0.5)
[8] = at 50.0 µM (retest, dose inferred, filed as 5.0)

Structure (SMILES)	growth inhibition [1, 7]	growth inhibition [1, 8]	growth inhibition ([1]; at 50.0 µM)	growth inhibition [2, 7]	growth inhibition [2, 8]	growth inhibition ([2]; at 50.0 µM)	growth inhibition [3, 7]	growth inhibition [3, 8]	growth inhibition ([3]; at 50.0 µM)	growth inhibition [4, 7]	growth inhibition [4, 8]	growth inhibition ([4]; at 50.0 µM)	growth inhibition [5, 7]	growth inhibition [5, 8]	growth inhibition ([5]; at 50.0 µM)	growth inhibition [6, 7]	growth inhibition [6, 8]	growth inhibition ([6]; at 50.0 µM)
O=Cc1ccccc1O.O=Cc1ccccc1O.[O]=[Mo]=[O]	5%	29%	11.8%	-1%	36%	3.65%	8%	41%	8.2%	-7%	16%	42%	-3%	34%	-5.6%	2%	46%	2.45%
CN(C=O)NC(=O)N(CCCl)N=O	19%	21%	55.2%	13%	1%	62.5%	22%	21%	-13.2%	23%	16%	11.2%	12%	4%	-9.1%			
CC1(C)N=C(N)N=C(N)N1c1ccc(OCC(=O)Nc2cccc(S(=O)(=O)F)c2)c(Cl)c1	4%	38%	70.5% (active)	-20%	97% (active)	95.6% (active)	-3%	63%	64.1%	-2%	-5%	-25.9%	-6%	32%	-1.45%	12%	65%	45%
O=P(Oc1ccccc1)(Oc1ccccc1)Oc1ccccc1Cl	5%	0%	29.4%	3%	-8%	0.05%	-4%	4%	13.6%	0%	-14%	-6.1%	2%	28%	66.5%	-13%	-3%	51.6%
Cc1cc[n+](C2C(=O)c3ccccc3C(=O)C2Nc2cc(Cl)ccc2Cl)cc1 (configuration not stated)	19%	96% (active)	96.8% (active)	11%	98% (active)	98.8% (active)	11%	99% (active)	78.9% (active)	5%	95% (active)	66.2%	15%	98% (active)	98.5% (active)	12%	98% (active)	94.5% (active)
CC(CCC/C=C/CCCN(C)C(=N)N)CC(C)C1OC(=O)C(C)C(O)/C=C/C(C)C(O)C(C)C(O)C(C)C(O)CCCC(O)CC2(O)OC(CC(OC(=O)CC(=O)O)CC(O)CC(O)C(C)C(O)/C=C/C=C/C1C)CC(O)C2O (configuration not stated)	-79%	99% (active)	92.9% (active)	7%	99% (active)	94.1% (active)	6%	99% (active)	93.6% (active)	21%	99% (active)	92.2% (active)	9%	99% (active)	93.1% (active)	13%	99% (active)	92.8% (active)
CCC1(O)C(=O)OCc2c1cc1n(c2=O)Cc2cc3cc(C)ccc3nc2-1 (configuration not stated)	94% (active)	83% (active)	82.2% (active)	36%	64%	83.9% (active)	31%	-19%	47.1%	17%	-4%	18.9%	-1%	-25%	18.8%	36%	61%	64.7%
CN1CCN(c2ccc3nc(-c4ccc5nc(-c6ccc(N(C)CCCl)cc6)[nH]c5c4)[nH]c3c2)CC1	1%	99% (active)	98.4% (active)	-10%	99% (active)	98.8% (active)	-7%	99% (active)	98.8% (active)	47%	99% (active)	98.6% (active)	-18%	99% (active)	98.8% (active)	-16%	99% (active)	98.4% (active)
CN(C)C(=S)Nc1nnc(NC23CC4CC(CC(C4)C2)C3)s1	-1%	61%	96.7% (active)	-29%	89% (active)	96.2% (active)	15%	60%	97.8% (active)	-22%	94% (active)	95.6% (active)	3%	96% (active)	93% (active)	-2%	48%	97% (active)
O=C(O)CN1CCN(CC(=O)O)CC(=O)[O][Hg][O]C(=O)C1	100% (active)	99% (active)	99.3% (active)	100% (active)	100% (active)	99.4% (active)	99% (active)	99% (active)	99.5% (active)	99% (active)	99% (active)	98.3% (active)	100% (active)	100% (active)	99.3% (active)	99% (active)	99% (active)	99.2% (active)
COc1ccc(C[C@H]2NC[C@H](O)[C@H]2OC(C)=O)cc1	34%	99% (active)	92.5% (active)	29%	99% (active)	93.8% (active)	27%	99% (active)	92.3% (active)	43%	99% (active)	89.9% (active)	27%	99% (active)	92.2% (active)			
N#CN(Cc1ccccc1)C(c1ccccc1)(c1ccccc1)c1ccccc1.[I][Sn]([c]1ccccc1)([c]1ccccc1)[c]1ccccc1	99% (active)	96% (active)	98.8% (active)	100% (active)	98% (active)	98.8% (active)	100% (active)	98% (active)	99.5% (active)	99% (active)	94% (active)	98.2% (active)	99% (active)	95% (active)	97.7% (active)	99% (active)	96% (active)	97% (active)
COc1ccc(/C=C(\C)[N+](=O)[O-])cc1OC	53%	97% (active)	90.1% (active)	41%	99% (active)	92% (active)	55%	99% (active)	91% (active)	26%	98% (active)	87.3% (active)	42%	98% (active)	93.8% (active)	58%	99% (active)	93% (active)
CC(=O)Oc1ccc(/C=C/[N+](=O)[O-])cc1	27%	95% (active)	98.9% (active)	6%	99% (active)	99.5% (active)	12%	99% (active)	93.1% (active)	-2%	82% (active)	82% (active)	5%	99% (active)	99.4% (active)			
O=[N+]([O-])/C=C/c1ccc(Cl)cc1[N+](=O)[O-]	97% (active)	98% (active)	99.2% (active)	98% (active)	99% (active)	99.6% (active)	99% (active)	99% (active)	99.5% (active)	98% (active)	97% (active)	99.3% (active)	99% (active)	99% (active)	99.4% (active)			
CC(C)[CH2][Sn](=[O])[c]1ccccc1	8%	18%	99.3% (active)	5%	11%	99.6% (active)	5%	14%	99.5% (active)	2%	10%	94.8% (active)	8%	10%	99.5% (active)			
COC([CH2][Hg])CN1C(=O)c2cc(C)c(C)cc2C1=O (configuration not stated)	99% (active)	99% (active)	99.3% (active)	100% (active)	100% (active)	99.7% (active)	100% (active)	100% (active)	99.6% (active)	99% (active)	99% (active)	98.3% (active)	99% (active)	99% (active)	98.7% (active)			
C1=C(/C=C2\CCCc3c(-c4ccccc4)cc(-c4ccccc4)[o+]c32)CCC/C1=C\C1=C2OC(c3ccccc3)=CC(c3ccccc3)=C2CCC1	-11%	14%	36.6%	3%	2%	52.8%	4%	-8%	66.6%	18%	25%	40.9%	10%	30%	71.2% (active)	3%	35%	31.9%
COc1ccc(NN=O)nc1	21%	16%	31.9%	8%	17%	-2.2%	18%	23%	-20.9%	7%	24%	-18.6%	20%	22%	-22.4%	20%	29%	3.95%
C[N+](C)(C)CC1CCCC1=O (configuration not stated)	18%	70% (active)	51.6%	16%	59%	21.3%	13%	58%	24.6%	11%	34%	19.2%	20%	70% (active)	8.15%	21%	77% (active)	22.6%
